Measured values: ChEMBL document CHEMBL3988442, “University of Dundee, Small-Polar-MMV Screening Library” (2021)
Values joined by “and” are separate entries in the source; they are usually repeats but may differ in a detail not shown here. Equal values may be shown once. For some of these results: Measured potencies and affinities stand elsewhere.

Key:
Design in all cases: scale not given: direction of the effect not stated beside the values
[1] = molecular target: Protein translocase subunit SecA (Escherichia coli (strain K12)) (UniProt P10408); test: Assay to Identify E. coli SecA ATPase Inhibitors; format: functional; conditions: 30 µM
[2] = molecular target: T1, Ubiquitin-activating enzyme e1, putative (Leishmania donovani (strain BPK282A1)) (UniProt E9BSI1); test: Leishmania donovani Ubiquitin Activating Enzyme (LdE1); format: functional; conditions: 30 µM
T1 sequence (whole entry): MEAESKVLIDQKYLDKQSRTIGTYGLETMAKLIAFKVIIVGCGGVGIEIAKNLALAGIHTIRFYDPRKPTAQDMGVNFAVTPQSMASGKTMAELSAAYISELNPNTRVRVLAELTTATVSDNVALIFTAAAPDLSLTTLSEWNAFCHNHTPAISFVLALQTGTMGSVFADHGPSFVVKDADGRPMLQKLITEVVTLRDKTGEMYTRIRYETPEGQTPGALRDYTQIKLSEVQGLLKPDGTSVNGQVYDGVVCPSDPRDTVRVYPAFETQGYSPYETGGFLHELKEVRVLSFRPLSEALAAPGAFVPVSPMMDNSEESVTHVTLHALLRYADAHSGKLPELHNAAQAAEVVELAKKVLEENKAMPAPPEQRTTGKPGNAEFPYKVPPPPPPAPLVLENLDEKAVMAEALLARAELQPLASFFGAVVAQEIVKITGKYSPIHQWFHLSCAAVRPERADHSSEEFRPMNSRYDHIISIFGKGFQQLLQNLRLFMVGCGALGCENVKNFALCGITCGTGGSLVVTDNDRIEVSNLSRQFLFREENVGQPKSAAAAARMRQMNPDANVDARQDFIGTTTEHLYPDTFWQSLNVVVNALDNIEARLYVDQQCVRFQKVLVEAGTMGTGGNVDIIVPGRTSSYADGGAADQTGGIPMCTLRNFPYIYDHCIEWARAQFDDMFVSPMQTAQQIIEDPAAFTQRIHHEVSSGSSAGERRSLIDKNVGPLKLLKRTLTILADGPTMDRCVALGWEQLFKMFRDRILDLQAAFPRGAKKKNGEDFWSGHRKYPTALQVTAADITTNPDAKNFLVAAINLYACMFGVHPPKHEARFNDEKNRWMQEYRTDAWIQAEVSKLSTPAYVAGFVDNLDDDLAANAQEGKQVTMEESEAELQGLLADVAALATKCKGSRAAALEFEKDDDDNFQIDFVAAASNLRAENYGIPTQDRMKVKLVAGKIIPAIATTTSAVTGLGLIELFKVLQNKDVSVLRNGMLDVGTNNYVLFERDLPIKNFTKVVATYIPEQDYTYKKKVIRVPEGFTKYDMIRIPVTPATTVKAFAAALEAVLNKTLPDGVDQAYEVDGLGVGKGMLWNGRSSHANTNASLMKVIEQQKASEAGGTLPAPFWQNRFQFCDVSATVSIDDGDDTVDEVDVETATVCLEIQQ

[3] = molecular target: Sialic acid-binding Ig-like lectin 9 (Homo sapiens) (UniProt Q9Y336); test: Hs-Siglec9 ALPHAscreen SOP 20170721; conditions: 10 µM
Trypanosoma cruzi = test: Trypanosoma cruzi phosphomannomutase and mannose-1-phosphate guanylyltransferase assay; format: functional; conditions: 10 µM
[4] = molecular target: T2, Arginase-2, mitochondrial (Homo sapiens) (UniProt P78540); test: in vitro enzyme assay to detect the production of urea directly proportional to the activity of Arginase II; format: functional; conditions: 33.3 µM; further: in the data most compounds retested in dose-response had high values
T2 sequence (whole entry): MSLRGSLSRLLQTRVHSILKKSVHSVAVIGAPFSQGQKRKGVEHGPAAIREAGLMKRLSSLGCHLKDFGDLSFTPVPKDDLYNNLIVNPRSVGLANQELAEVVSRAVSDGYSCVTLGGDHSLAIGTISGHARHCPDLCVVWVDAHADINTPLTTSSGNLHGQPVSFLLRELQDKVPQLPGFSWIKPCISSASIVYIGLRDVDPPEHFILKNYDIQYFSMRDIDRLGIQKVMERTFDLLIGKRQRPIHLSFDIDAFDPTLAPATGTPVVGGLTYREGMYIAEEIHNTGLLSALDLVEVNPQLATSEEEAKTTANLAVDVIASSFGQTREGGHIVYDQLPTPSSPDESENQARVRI

[5] = molecular target: T3, Proteasome subunit beta (Trypanosoma cruzi) (UniProt O96673); test: Trypanosoma cruzi proteasome chymotrypsin-like activity (TcProtChymo) assay.; further: in the data most compounds retested in dose-response had high values; format: functional; conditions: 9.37 µM
T3 sequence (whole entry): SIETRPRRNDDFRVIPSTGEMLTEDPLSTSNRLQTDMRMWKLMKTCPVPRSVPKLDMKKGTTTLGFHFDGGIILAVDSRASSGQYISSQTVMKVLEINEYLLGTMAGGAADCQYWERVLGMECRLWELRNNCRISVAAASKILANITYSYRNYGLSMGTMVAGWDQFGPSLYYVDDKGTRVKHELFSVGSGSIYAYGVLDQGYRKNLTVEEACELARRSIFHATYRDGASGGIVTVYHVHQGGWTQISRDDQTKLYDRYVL

Homo sapiens = species on record: Homo sapiens; test: To identify inhibition of the IFN signalling (Jak-Stat) pathway via expression of an eGFP reporter gene under the control of an IFN-stimulated response element (ISRE) containing MxA promoter.; format: functional; conditions: 30 µM
[6] = molecular target: T4, Tyrosyl-tRNA synthetase, putative (Trypanosoma cruzi (strain CL Brener)) (UniProt Q4DSP6); test: Trypanosoma cruzi tyrosyl tRNA synthetase (TcYRS) _High Tyrosine SOP; format: functional; conditions: 30 µM; further: in the data most compounds retested in dose-response had high values
T4 sequence (whole entry): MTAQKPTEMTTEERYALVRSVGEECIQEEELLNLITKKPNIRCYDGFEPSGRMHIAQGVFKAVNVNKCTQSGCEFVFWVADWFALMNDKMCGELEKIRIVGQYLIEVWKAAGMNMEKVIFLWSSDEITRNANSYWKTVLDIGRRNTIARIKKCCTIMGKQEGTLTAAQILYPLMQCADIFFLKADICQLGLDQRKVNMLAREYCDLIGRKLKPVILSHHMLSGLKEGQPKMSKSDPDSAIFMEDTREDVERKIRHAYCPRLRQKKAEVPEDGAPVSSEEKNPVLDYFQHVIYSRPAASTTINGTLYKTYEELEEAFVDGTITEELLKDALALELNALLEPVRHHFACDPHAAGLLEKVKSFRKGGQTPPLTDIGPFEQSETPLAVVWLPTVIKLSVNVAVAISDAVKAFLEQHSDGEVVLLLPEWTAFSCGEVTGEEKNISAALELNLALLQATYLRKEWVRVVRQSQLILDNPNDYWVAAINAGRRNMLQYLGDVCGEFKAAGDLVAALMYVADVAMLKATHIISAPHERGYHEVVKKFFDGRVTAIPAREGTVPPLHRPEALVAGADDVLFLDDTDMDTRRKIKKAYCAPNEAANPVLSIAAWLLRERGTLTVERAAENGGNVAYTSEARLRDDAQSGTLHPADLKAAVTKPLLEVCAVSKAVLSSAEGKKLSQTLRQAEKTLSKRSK

[7] = molecular target: T4, Tyrosyl-tRNA synthetase, putative (Trypanosoma cruzi (strain CL Brener)); test: Trypanosoma cruzi tyrosyl tRNA synthetase (TcYRS) SOP; format: functional; conditions: 30 µM
[8] = molecular target: Chromo domain-containing protein 1 (Saccharomyces cerevisiae (strain ATCC 204508 / S288c) (Baker's yeast)) (UniProt P32657); test: ScCHD-1 Enzyme Inhibition Assay; format: functional; conditions: 30 µM; further: in the data most compounds retested in dose-response had high values
N/A = test: Trypanosoma cruzi proteasome luciferase counter-screen; format: functional; conditions: 9.37 µM

Chain of Protein translocase subunit SecA (Escherichia coli (strain K12)) (P10408 whole entry): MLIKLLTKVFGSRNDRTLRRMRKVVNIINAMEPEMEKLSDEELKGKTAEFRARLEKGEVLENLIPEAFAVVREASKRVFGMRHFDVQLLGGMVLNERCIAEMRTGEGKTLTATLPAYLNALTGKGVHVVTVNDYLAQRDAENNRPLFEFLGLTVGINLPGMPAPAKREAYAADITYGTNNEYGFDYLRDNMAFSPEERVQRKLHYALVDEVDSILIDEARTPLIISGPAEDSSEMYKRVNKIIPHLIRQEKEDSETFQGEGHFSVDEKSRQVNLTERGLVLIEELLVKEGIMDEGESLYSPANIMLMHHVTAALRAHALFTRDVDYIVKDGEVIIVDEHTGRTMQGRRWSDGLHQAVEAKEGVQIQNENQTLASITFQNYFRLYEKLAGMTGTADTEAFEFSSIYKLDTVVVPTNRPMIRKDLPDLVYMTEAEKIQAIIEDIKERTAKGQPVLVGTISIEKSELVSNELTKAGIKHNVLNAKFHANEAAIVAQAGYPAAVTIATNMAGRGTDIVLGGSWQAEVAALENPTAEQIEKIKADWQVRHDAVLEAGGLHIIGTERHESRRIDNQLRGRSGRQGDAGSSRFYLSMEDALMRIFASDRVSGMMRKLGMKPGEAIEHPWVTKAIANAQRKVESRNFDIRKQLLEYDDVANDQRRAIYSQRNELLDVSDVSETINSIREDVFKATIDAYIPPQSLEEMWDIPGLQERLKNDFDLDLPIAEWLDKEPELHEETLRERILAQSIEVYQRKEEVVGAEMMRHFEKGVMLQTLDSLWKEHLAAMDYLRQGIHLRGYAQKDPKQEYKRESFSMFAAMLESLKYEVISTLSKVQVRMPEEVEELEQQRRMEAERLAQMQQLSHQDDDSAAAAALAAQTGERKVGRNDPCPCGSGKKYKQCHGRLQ
Chain of Sialic acid-binding Ig-like lectin 9 (Homo sapiens) (Q9Y336 whole entry): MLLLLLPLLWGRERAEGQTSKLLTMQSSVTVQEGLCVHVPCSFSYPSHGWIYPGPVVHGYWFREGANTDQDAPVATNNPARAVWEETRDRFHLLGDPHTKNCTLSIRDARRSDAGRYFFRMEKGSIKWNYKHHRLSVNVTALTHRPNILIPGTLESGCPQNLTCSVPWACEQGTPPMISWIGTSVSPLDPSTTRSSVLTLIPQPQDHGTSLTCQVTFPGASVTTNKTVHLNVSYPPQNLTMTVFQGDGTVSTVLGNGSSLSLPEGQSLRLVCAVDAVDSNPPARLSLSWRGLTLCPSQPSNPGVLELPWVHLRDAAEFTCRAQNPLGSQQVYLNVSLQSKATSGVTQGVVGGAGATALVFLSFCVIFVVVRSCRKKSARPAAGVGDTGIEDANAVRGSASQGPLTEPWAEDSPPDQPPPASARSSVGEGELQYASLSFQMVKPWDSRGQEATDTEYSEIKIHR
Chain of Chromo domain-containing protein 1 (Saccharomyces cerevisiae (strain ATCC 204508 / S288c) (Baker's yeast)) (P32657 whole entry, the tested form may be a part): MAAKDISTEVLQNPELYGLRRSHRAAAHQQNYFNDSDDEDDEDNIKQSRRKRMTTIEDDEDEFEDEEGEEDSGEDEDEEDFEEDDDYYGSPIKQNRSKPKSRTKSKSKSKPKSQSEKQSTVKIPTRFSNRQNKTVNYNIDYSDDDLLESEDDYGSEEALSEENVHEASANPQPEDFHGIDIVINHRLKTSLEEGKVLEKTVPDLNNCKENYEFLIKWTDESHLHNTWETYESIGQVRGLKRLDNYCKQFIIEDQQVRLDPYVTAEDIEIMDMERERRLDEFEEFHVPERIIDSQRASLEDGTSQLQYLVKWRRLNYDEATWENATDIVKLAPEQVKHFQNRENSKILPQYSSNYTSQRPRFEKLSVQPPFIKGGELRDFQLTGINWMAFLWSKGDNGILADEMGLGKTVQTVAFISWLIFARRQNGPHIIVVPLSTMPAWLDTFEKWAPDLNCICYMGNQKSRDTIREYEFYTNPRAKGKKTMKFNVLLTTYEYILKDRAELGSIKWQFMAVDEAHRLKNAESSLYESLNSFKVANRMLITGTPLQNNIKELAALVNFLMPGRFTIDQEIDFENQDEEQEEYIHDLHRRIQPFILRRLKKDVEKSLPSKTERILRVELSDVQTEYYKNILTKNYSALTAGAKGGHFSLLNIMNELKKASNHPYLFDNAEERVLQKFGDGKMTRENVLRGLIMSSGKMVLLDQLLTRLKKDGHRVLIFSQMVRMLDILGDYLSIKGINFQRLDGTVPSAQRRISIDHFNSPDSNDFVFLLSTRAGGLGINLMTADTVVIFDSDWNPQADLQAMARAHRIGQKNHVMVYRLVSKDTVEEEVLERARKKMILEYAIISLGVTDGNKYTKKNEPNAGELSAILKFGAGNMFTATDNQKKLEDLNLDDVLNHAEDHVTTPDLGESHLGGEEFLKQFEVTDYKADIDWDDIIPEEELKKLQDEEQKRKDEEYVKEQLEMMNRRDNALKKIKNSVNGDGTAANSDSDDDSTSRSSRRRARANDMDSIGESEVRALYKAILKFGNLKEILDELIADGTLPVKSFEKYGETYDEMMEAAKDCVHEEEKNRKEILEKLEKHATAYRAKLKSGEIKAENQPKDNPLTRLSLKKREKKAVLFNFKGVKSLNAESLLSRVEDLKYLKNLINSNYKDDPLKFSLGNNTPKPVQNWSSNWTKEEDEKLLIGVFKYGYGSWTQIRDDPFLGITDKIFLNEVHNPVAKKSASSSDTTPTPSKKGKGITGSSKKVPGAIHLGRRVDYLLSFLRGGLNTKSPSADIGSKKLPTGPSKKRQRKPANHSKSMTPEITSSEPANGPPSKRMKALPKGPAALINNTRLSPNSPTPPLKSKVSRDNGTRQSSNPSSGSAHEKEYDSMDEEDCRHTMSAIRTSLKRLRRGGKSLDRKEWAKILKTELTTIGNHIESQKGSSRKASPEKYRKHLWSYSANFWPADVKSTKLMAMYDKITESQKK

Row | Compound | Percent Effect [1] [%] | Percent Effect [2] [%] | Percent Effect [3] [%] | Percent Effect (Trypanosoma cruzi) [%] | Percent Effect [4] [%] | Percent Effect [5] [%] | Percent Effect (Homo sapiens) [%] | Percent Effect [6] [%] | Percent Effect [7] [%] | Percent Effect [8] [%] | Percent Effect (N/A)
1 | CCN(CC1CCOC1)C(=O)Nc1ccc(-n2cncn2)nc1 (stereo not given) | -3.32 | 5.13 | -0.956 | -12.7 | 0 | 9.3 | 5.11 | 4.31 | 10.8 | -5.86 | 
2 | COCCN1CC[C@]2(CN(C(=O)c3cccs3)C[C@H]2C)C1=O | 0.25 | 1.3 | 1.96 | -0.938 | -0.457 | 9.7 | 0.303 | 0.966 | 0 | 0.0651 | 
3 | Cc1cc(NC(=O)CN2CCCC2c2noc(C(C)C)n2)n(C)n1 (stereo not given) | 0.91 | -42.7 | 2.01 | 0 | -0.444 | 4.67 | -3.3 | 2.63 | 5.13 | 0.723 | 
4 | CC(C)N1CC(C(=O)NCc2ccnc(-n3cccn3)c2)CC1=O (stereo not given) | -1.72 | 12.8 | -8.26 | 0.469 | 8.2 | 3.33 | 25.3 | 5.26 | 13.2 | -3.04 | 
5 | Fc1cnc(N2CCOC3(CCN(Cc4ccsc4)CC3)C2)nc1 | -0.851 | 3.9 | -6.39 | -6.52 | 6.88 |  | 4.01 | 11.1 | 7.69 | -4.59 | 5.37% and 9.17%
6 | COCCC(=O)N1CCn2c(COCC3CC3)cnc2C1C (stereo not given) | -9.04 | 1.3 | 6.82 | -3.6 | -3.24 | 4.33 | -4.92 | 0.526 | 5.13 | -2.88 | 
7 | c1cncc(N2CCOCC3(CCCN(c4nncs4)C3)C2)c1 (stereo not given) | -4.46 | -3.9 | -2.68 | -1.27 | -2.02 | 7.33 | 2.84 | 2.63 | 7.69 | 3.64 | 
8 | Cc1cccc(N2CC[C@@H]3CN(Cc4csc(C)n4)CCO[C@@H]3C2)n1 | -6.02 | -14.3 | -1.28 | 6.52 | -6.88 | 7.15 | -15.6 | 1.58 | -5.13 | -0.609 | 
9 | CC(C)CC(=O)N1C[C@@H]2CCN(c3ncccn3)C[C@@H]2C1 | -0.224 | 11.7 | -0.117 | 0.375 | -5.02 | 14.2 | 17.9 | 0 | -10 | -10.7 | 
10 | C[C@H]1CN(Cc2cnn(C)c2)C[C@@]12CCN(Cc1cccnc1)C2=O | -2.17 | 11.7 | 0.906 | -5.07 | 4.57 | 4.21 | 23.4 | 6.76 | 2.5 | -3.65 | 
11 | CCc1n[nH]c(C2CN(C(=O)c3ncoc3C(C)C)CCO2)n1 (stereo not given) | 1.99 | 15.6 | 8.33 | -0.746 | -2.25 | 2.46 | 17.6 | 2.94 | 18.8 | -8.96 | 
12 | CN(C)CCN1CCC2(CCN(C(=O)c3ccc(F)cc3)CC2)C1=O | -1.6 | 14.3 | -0.427 | -5.44 | 2.28 | 16.7 | 12.2 | 10.6 | 12.5 | -6.97 | 
13 | Cn1nc2c(cc1=O)CN(Cc1nnc(-c3ccc(F)cc3)o1)CC2 | -0.335 | 7.69 | -9.64 | -6.48 | 7.79 | 6.23 | 30.1 | 0.478 | 6.02 | -4.76 | 
14 | Cc1ccc2oc(C(=O)N3CCCC(c4noc(C)n4)C3)cc2n1 (stereo not given) | -2 | 5.13 | 1.38 | -3.66 | 4.51 | 3.84 | 11 | 4.31 | 8.43 | -2.57 | 
15 | Cn1cnc2c1CCN(CCCc1ccccc1)C2 | -5.94 | 2.67 | 4.07 | 5.62 | -3.55 | 4.16 | 23.4 | 7.89 | 12.8 | -10.6 | 
16 | O=C(c1cc[nH]n1)N1CCCC(c2cccc(-n3ccnc3)n2)C1 (stereo not given) | -1.25 | 12 | 2.15 | -1.77 | 4.42 | 8.05 | 13.7 | 5.29 | 12.5 | -21.6 | 
17 | CCN(Cc1cccc2c1OCO2)C(=O)Nc1ccncc1 | -0.455 | -2.6 | 12.1 | -2.8 | -2.25 | 2.81 | 34.4 | 0.98 | 0 | 5.59 | 
18 | CCOc1ncccc1NC(=O)NC1CCN(S(C)(=O)=O)CC1 | -4.68 | 2.6 | -7.28 | -6.34 | -6.76 | 8.25 | 25.1 | 0.98 | 4.71 | -11.6 | 
19 | COc1ncccc1NC(=O)c1cccc(C)n1 | 3.56 | 15.4 | -4.18 | 1.41 | 2.05 | 4.18 | 7.05 | 9.09 | 25.3 | -8.29 | 
